The values below come from PubChem BioAssay (NCI).

This assay can be described thus: NCI Yeast Anticancer Drug Screen. Data for the mlh1 strain (AID 171).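 Also: 0% = growth of vehicle-treated control cultures of the same strain.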 The conditions noted are these: S. cerevisiae mlh1 strain growth inhibition, stronger effect = higher value. How it is done:
Growth inhibition of yeast strains with defined genetic alterations is measured as a screen for potential anti-cancer activity. Selected strains with alterations in DNA damage repair or cell cycle control were exposed to compounds and growth inhibition was measured relative to vehicle treated controls. The strain used in this assay is mlh1

Structures are written as SMILES. Compounds without any hit were thinned out: in the full panel of roughly 79,000, 15% have a hit. A number with no mark means an inactive call. The source made the active and inactive calls. Rule as the data show it: active = growth inhibition above about 70%; inactive = the rest.

In the case of `COc1ccc2oc(-c3ccc(Cl)cc3)c(N3CCN(C)CC3)c2c1`, the growth inhibition (at 1.2 µM) was -2%; the growth inhibition (at 3.7 µM) was 0%; the growth inhibition (at 11.0 µM) was 90% (active); the growth inhibition (at 33.0 µM) was 99% (active); the growth inhibition (at 100.0 µM) was 99% (active).
On to `O=C(NCCCCCN1CCC2(CCCCC2)CC1)C(C1CCCCC1)C1CCCCC1`, for which the growth inhibition is, setting by setting: (at 1.2 µM) 0%; (at 3.7 µM) 7%; (at 11.0 µM) 76% (active); (at 33.0 µM) 99% (active); (at 100.0 µM) 94% (active).
On to `CCC(=O)Oc1ccc(/C=N/NC(N)=S)nc1`, for which the growth inhibition by setting is: (at 1.2 µM) -8%; (at 3.7 µM) -3%; (at 11.0 µM) -6%; (at 33.0 µM) -8%; (at 100.0 µM) 3%.
Take `O=[N+]([O-])/C(C(Cl)=C(Cl)Cl)=C1/OCCS1`: the growth inhibition reads like this: (at 1.2 µM) 11%; (at 3.7 µM) 48%; (at 11.0 µM) 97% (active); (at 33.0 µM) 99% (active); (at 100.0 µM) 98% (active).
Taken in the same sequence, the figures for `CCN(CC)CC(O)c1cc(-c2ccc(Cl)cc2)nc2c(-c3ccccc3)cccc12` (stereo not given) were -2%, 2%, 99% (active), 98% (active) and 95% (active).
For `CCOC(=O)C1=C(C)NC(C)=C(C(=O)OCC)C1c1ccc(C)cc1` the same measures were 8%, 9%, 55%, 96% (active) and 95% (active).
For the molecule `CN[C@@H]1C[C@H]2O[C@@](C)([C@@H]1OC)n1c3ccccc3c3c4c(c5c6ccccc6n2c5c31)C(=O)N[C@@H]4O`, the growth inhibition is -20% (at 1.2 µM); -12% (at 3.7 µM); -16% (at 11.0 µM); 0% (at 33.0 µM); -7% (at 100.0 µM).
On to `COc1ccc(C(C#N)=C2C=CC(=NO)C=C2)cc1`, for which the growth inhibition is 8% (at 1.2 µM); 29% (at 3.7 µM); 66% (at 11.0 µM); 97% (active) (at 33.0 µM); 95% (active) (at 100.0 µM).
